Compound activity deposited in PubChem by National Center for Advancing Translational Sciences (NCATS).
A selection: hits, their analogues and other compounds. The true share with any hit is near 1.2%.
Giardia FBPA inh-1 = Giardia lamblia aldolase inhibition; purified Giardia FBPA; Potency, µM (titrated, usually from 59.6 µM), without a hit: at the highest dose activity, negative = inhibition, hits mostly inhibitors; hit rate 0.71% among 290,000; further: on the % scale 0 is the no-effect control and ±100 the full control effect; nearly all actives have a fitted effect of over 55% in size
Target sequence (A8B2U2 whole entry, looked up): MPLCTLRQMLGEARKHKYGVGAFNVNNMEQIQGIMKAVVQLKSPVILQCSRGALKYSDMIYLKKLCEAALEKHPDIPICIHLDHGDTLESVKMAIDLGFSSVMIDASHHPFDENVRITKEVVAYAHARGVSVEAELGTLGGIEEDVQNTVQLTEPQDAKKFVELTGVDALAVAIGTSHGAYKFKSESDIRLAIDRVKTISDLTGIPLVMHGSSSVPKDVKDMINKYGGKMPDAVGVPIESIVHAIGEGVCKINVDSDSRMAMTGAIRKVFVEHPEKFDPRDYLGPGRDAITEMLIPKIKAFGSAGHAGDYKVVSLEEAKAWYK
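Giardia FBPA (40 nM reagent) was preincubated 10 min at RT with compound (up to 57.5 uM final), then substrate plus GAPDH/TPI/NAD/arsenate coupling system with diaphorase/resazurin was added; resorufin fluorescence (525/598 nm) was read after 20 min.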
NS1 function inh = blocks influenza NS1 protein function. Potency, µM (titrated, usually from 46.1 µM), without a hit: at the top dose activity, positive = more growth. hit rate 0.4% among 270,000. AID 2326; calls by dose curve; further: actives are rising curves; nearly all actives have a fitted effect of over 50% in size
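In this qHTS, NS1 from influenza A is expressed in budding yeast, where it slows growth. Cells are switched from glucose to 2% galactose medium (pH 6.0, -URA), treated with compound, and growth recovery is read at OD600.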
Tb PYK inh = T. brucei pyruvate kinase inhibition; Q57TT1; TbPYK enzyme, Kinase-Glo Plus ATP luminescence, 45 min; Potency, µM (doses to about 76.8 µM), inactives show top-dose activity, negative = inhibition, hits mostly inhibitors; hit rate 0.12% among 410,000; AID 624173; further: on the % scale 0 is the no-effect control and ±100 the full control effect; nearly all actives have a fitted effect of over 50% in size
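Quantitative HTS: titrated library compounds versus trypanosomal pyruvate kinase in TEA buffer (pH 7.2) containing KCl, MgCl2, BSA and Tween-20. Reactions were initiated with ADP, 130 uM final. Kinase-Glo Plus luminescence was read after 45 min at RT.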
AMA1 RON2 block = inhibitors of Plasmodium falciparum AMA1-RON2 interaction | AlphaScreen AMA1-biotinylated RON2 peptide binding | Potency, µM (doses to about 58.2 µM), for inactives: at the highest dose activity change, negative = inhibition, hits mostly inhibitors | hit rate 0.2% among 360,000 | AID 720542;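 further: 0% = vehicle wells and -100% = peptide control; nearly all actives have a fitted effect of over 45% in size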
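AMA1 (3D7) with his tag at 25 nM final met compounds first, then biotinylated RON2 peptide at 25 nM; detection used donor plus acceptor beads, 10 µg/mL apiece, read by AlphaScreen after 30 min at room temperature.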
LmPK inh = LmPK (Leishmania mexicana) enzyme inhibition; purified LmPK, Kinase-Glo ATP luminescence, 1 h; Potency, µM (doses to about 57.5 µM), for inactives: top-dose activity change, negative = inhibition, hits mostly inhibitors; AID 1721; Q27686; hit rate 0.37% among 290,000; further: on the % scale 0 is the no-effect control and ±100 the full control effect
Target sequence (Q27686 whole entry, looked up): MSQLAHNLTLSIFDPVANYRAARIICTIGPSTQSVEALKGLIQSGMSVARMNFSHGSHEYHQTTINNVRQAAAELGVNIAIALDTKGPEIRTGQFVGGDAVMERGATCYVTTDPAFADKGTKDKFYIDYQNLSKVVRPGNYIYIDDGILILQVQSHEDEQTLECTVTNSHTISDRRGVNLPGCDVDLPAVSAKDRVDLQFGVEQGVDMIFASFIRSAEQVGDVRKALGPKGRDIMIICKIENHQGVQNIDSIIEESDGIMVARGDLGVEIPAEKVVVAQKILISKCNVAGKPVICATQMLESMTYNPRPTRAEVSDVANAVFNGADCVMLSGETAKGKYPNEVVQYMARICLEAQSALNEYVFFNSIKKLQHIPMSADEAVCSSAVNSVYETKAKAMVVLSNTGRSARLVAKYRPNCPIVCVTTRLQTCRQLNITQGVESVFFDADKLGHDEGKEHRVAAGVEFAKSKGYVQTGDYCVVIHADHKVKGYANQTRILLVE
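Purified LmPK (0.1 nM) with 0.5 mM PEP and 0.1 mM ADP in imidazole buffer pH 7.2 with MgCl2/KCl, 1 h at room temperature. ATP formed was read by luciferase luminescence and normalized to no-enzyme and uninhibited controls.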
Giardia growth = inhibitors of Giardia lamblia growth. AID 2785. hit rate 5% among 1,500. shares compounds with Giardia FBPA inh-1. Potency, µM (doses to about 57.5 µM), for inactives: top-dose activity change, negative = inhibition, usual class: inhibitors. Giardia lamblia trophozoite growth inhibition;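 further: trophozoites exposed to compound for 48 h at 37 °C; on the % scale 0 is the no-effect control and ±100 the full control effect; nearly all actives have a fitted effect of over 70% in size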
Mammal cell tox = toxic to mammalian cells in Giardia aldolase counter-screen | AID 2786 | shares compounds with Giardia FBPA inh-1 | Potency, µM (doses to about 57.5 µM), for inactives: top-dose viability change, negative = toxicity, most hits filed as inhibitors | hit rate 4% among 1,500 | mammalian cell viability counter-screen, qHTS;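 further: Chinese hamster ovary cells used as mammalian cytotoxicity surrogate; viability measured as cellular ATP by luminescence; compound exposure lasted 48 h before reading; on the % scale 0 is the no-effect control and ±100 the full control effect; nearly all actives have a fitted effect of over 60% in size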
Giardia FBPA inh-2 = confirmation of Giardia fructose-bisphosphate aldolase inhibitors; shares compounds with Giardia FBPA inh-1; Potency, µM (highest dose often 57.5 µM), for inactives: top-dose activity change, negative = inhibition, hits mostly inhibitors; hit rate 5% among 1,500; purified Giardia aldolase enzyme activity, qHTS; further: on the % scale 0 is the no-effect control and ±100 the full control effect; nearly all actives have a fitted effect of over 45% in size
Rabbit FBPA inh = blocks rabbit muscle aldolase in Giardia aldolase selectivity test; shares compounds with Giardia FBPA inh-1; hit rate 4% among 1,500; Potency, µM (series often up to 57.5 µM), for the others: at the highest dose activity, negative = inhibition, usual class: inhibitors; Rabbit muscle FBPA enzyme inhibition, selectivity counter-screen; further: on the % scale 0 is the no-effect control and ±100 the full control effect; nearly all actives have a fitted effect of over 60% in size
GAPDH coupling = counter-screen for Giardia aldolase inhibitors: GAPDH coupling enzyme. shares compounds with Giardia FBPA inh-1. Potency, µM (series often up to 57.5 µM), for the others: at the top dose activity change, negative = inhibition, actives largely listed as inhibitors. GAPDH coupling enzyme counterscreen, biochemical, qHTS. hit rate 6% among 1,500. AID 2795; further: on the % scale 0 is the no-effect control and ±100 the full control effect; nearly all actives have a fitted effect of over 55% in size
* = called active by the depositor; [ ] = dose if it differs, or a comment. Unless noted, the call rests on the fitted dose curve; in most records, active means well fitted curve in the direction sought with a large enough effect; inconclusive means small, poorly fitted or top-dose-only effect, or another doubt; inactive means no such curve, though single readings can be large; an effect the other way counts as inactive or inconclusive. Potency means the concentration at half of the fitted maximal effect.

What do the screens show for `O=C(/C=C/c1c(F)cccc1Cl)Nc1ccc(S(=O)(=O)Nc2ncccn2)cc1`?
Giardia FBPA inh-1: -14.2%; NS1 function inh: -0.3%; Tb PYK inh: -5.0%; AMA1 RON2 block: -11.8%; LmPK inh: -1.1%

Results for Cc1cccc(NC(=S)Nn2cnnc2)c1C ?
Giardia FBPA inh-1: 7.92µM*; NS1 function inh: 5.5%; Tb PYK inh: -5.8%; AMA1 RON2 block: -8.8%; LmPK inh: -1.5%; Giardia growth: inconclusive; Mammal cell tox: 4.8%; Giardia FBPA inh-2: 6.7%; Rabbit FBPA inh: 3.5%; GAPDH coupling: 16.7%

What do the screens show for `Nn1c(SCC(=O)Nc2ccccc2C(F)(F)F)nncc1=O`?
Giardia FBPA inh-1: 20µM*; NS1 function inh: 3.0%; Tb PYK inh: -7.2%; AMA1 RON2 block: 61.9%; LmPK inh: -6.8%; Giardia growth: -12.7%[10.4 µM]; Mammal cell tox: 9.7%; Giardia FBPA inh-2: 0.6%; Rabbit FBPA inh: -1.3%; GAPDH coupling: 8.4%

How did CC1=NOC(=O)/C1=C\c1ccc(-c2ccc(Br)cc2C(=O)O)o1 do in these assays?
Giardia FBPA inh-1: 5µM*; NS1 function inh: 5.4%; Tb PYK inh: -23.0%; AMA1 RON2 block: 3.2%; LmPK inh: 9.8%; Giardia growth: -16.6%[38.3 µM]; Mammal cell tox: -0.5%; Giardia FBPA inh-2: -12.2%; Rabbit FBPA inh: -10.5%; GAPDH coupling: -7.0%

Results for CC(=O)C(C(C)=O)c1c(Cl)c(O)c(O)c2c(C(=O)c3ccccc3)coc12 ?
Giardia FBPA inh-1: 17.7µM*; NS1 function inh: -79.8%; Tb PYK inh: inconclusive; AMA1 RON2 block: 63.7%; LmPK inh: 11.2µM*; Giardia growth: -11.8%; Mammal cell tox: -16.4%; Giardia FBPA inh-2: inconclusive; Rabbit FBPA inh: -23.8%; GAPDH coupling: -11.6%

Results for COc1cc(/C=C2\SC(c3ccccc3)=NC2=O)cc(Cl)c1O ?
Giardia FBPA inh-1: 5.61µM*; NS1 function inh: 6.0%; Tb PYK inh: inconclusive; AMA1 RON2 block: 3.5%; LmPK inh: inconclusive; Giardia growth: 53.9%; Mammal cell tox: 4.7%; Giardia FBPA inh-2: -25.8%; Rabbit FBPA inh: -26.1%; GAPDH coupling: 1.7%

Results for C=CC(=O)Nc1cccc(Oc2ncnc3[nH]cc(-c4cnc5ccccc5c4)c23)c1 ?
Tb PYK inh: 1.2%; AMA1 RON2 block: 10.3%

How did Cc1nn(-c2ccc(Cl)cc2)c(=O)c2ccccc12 do in these assays?
Giardia FBPA inh-1: 1.4%; NS1 function inh: -0.8%; Tb PYK inh: -2.8%; AMA1 RON2 block: -6.8%; LmPK inh: 1.3%

Results for COc1ccc(CNC2CCSc3ccccc32)cc1OC (stereo unspecified) ?
Giardia FBPA inh-1: 28.2µM*; NS1 function inh: -3.3%; Tb PYK inh: 31.9%; AMA1 RON2 block: -6.0%; LmPK inh: -3.6%; Giardia growth: 8.3%[10.4 µM]; Mammal cell tox: 25.0%; Giardia FBPA inh-2: 0.9%; Rabbit FBPA inh: 4.4%; GAPDH coupling: 2.6%

How did S=C(Nc1ccc2nsnc2c1)N1CCCC1 do in these assays?
Giardia FBPA inh-1: 6.29µM*; NS1 function inh: 6.5%; Tb PYK inh: -8.0%; AMA1 RON2 block: 13.0%; LmPK inh: inconclusive; Giardia growth: -8.5%; Mammal cell tox: -5.7%; Giardia FBPA inh-2: inconclusive; Rabbit FBPA inh: inconclusive; GAPDH coupling: inconclusive

What do the screens show for `COc1ccc(OC)c2sc(N3CCc4ccccc4C3)nc12`?
Giardia FBPA inh-1: -14.3%; Tb PYK inh: -0.1%; AMA1 RON2 block: -24.8%; LmPK inh: 1.8%

Results for O=C(Nc1ccc(F)cc1F)c1cc(=O)n(-c2ccccc2)c(=O)[nH]1 ?
Giardia FBPA inh-1: 7.92µM*; Tb PYK inh: 0.9%; AMA1 RON2 block: 49.3%; LmPK inh: 3.8%; Giardia growth: 27.0%; Mammal cell tox: -10.7%; Giardia FBPA inh-2: -6.8%; Rabbit FBPA inh: 4.2%; GAPDH coupling: -2.4%

Results for CCOc1cccc(CNc2ccc(O)cc2)c1OCc1ccccc1Cl ?
Giardia FBPA inh-1: 2.3%; NS1 function inh: -26.4%; Tb PYK inh: inconclusive; AMA1 RON2 block: -7.6%; LmPK inh: -2.3%

How did COC(=O)Cc1ccccc1NS(=O)(=O)c1ccc(C)cc1 do in these assays?
AMA1 RON2 block: -2.4%

How did CCCCOCCOc1nc(-c2ccc(C(=O)O)c(F)c2)sc1C do in these assays?
Tb PYK inh: 0.4%

Results for O=C(O)CSc1c(O)c2ccccc2[nH]c1=O ?
Giardia FBPA inh-1: 17.7µM*; NS1 function inh: -0.3%; Tb PYK inh: -14.6%; AMA1 RON2 block: 131.1%; LmPK inh: 0.5%; Giardia growth: inconclusive; Mammal cell tox: 1.0%; Giardia FBPA inh-2: -18.0%; Rabbit FBPA inh: -19.6%; GAPDH coupling: -17.9%

How did O=C(CNCC1CCCO1)NCc1ccco1 (stereo unspecified) do in these assays?
Giardia FBPA inh-1: 15.8µM*; NS1 function inh: inconclusive; Tb PYK inh: 0.6%; AMA1 RON2 block: -10.0%; LmPK inh: -3.4%; Giardia growth: inconclusive; Mammal cell tox: 3.9%; Giardia FBPA inh-2: 2.2%; Rabbit FBPA inh: 8.4%; GAPDH coupling: 7.4%

What do the screens show for `Cc1ccc(NC(=O)CN2CCC(NC(=O)c3ccccc3F)CC2)cc1C`?
Giardia FBPA inh-1: 17.8µM*; NS1 function inh: -19.6%; Tb PYK inh: -1.0%; AMA1 RON2 block: 16.0%; LmPK inh: 2.2%; Giardia growth: inconclusive; Mammal cell tox: -2.5%; Giardia FBPA inh-2: 0.1%; Rabbit FBPA inh: 0.6%; GAPDH coupling: 6.8%
